Assay results published in PubChem BioAssay (NCATS).

Assay: qHTS drug screen for cell cycle checkpoint inhibitors in PARPi-resistant BRCA-mutant ovarian cancer cell lines. (AID 1963452)
Conditions: PEO1/OlaR viability, CellTiter-Glo luminescence, 96 h; measured here: PEO4 Z-AUC; stronger effect = lower value
How it was run: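 PEO1, PEO4 and PEO1/OlaR ovarian cancer cells, 600 per well, exposed 96 h at 37C to a dilution series. Viability read by CellTiter-Glo luminescence, normalized to DMSO and empty wells; activity summarized as Z-AUC.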
`C#CCN(C)CC1=Cc2ccccc2Oc2ccccc21` showed a Z-AUC of -0.09. Compound `O=C1NC(=O)C(c2cnc3ccccn23)=C1c1cn2c3c(cccc13)CN(C(=O)N1CCOCC1)CC2` has a Z-AUC of -0.9. Work on `COc1cc2c(cc1OC)CC(=O)N(CCCN(C)C[C@H]1Cc3cc(OC)c(OC)cc31)CC2` yielded a Z-AUC of 0.443. Compound `Cc1ccc(C(=O)N(CCCN)[C@@H](c2nc3cc(Cl)ccc3c(=O)n2Cc2ccccc2)C(C)C)cc1` has a Z-AUC of -2.45. `Clc1ccc(COC(Cn2ccnc2)c2ccc(Cl)cc2Cl)c(Cl)c1` (stereo not given) showed a Z-AUC of -0.196. In the case of `CCC[C@H](Nc1nc(-c2ccc(NC(=O)NCC)c(OC)c2)ncc1C)c1cccnc1`, the Z-AUC is reported as -3.47. `CCCCOCCOc1nc(-c2ccc(C(=O)O)c(F)c2)sc1C` showed a Z-AUC of 0.696. With `O=C(O)c1nc(=O)[nH]c(=O)[nH]1` the Z-AUC was -0.258. `C[C@H]1COC2=C1C(=O)C(=O)c1c2ccc2c1CCCC2(C)C` gave a Z-AUC of 1.41. `Cc1cn([C@@H]2C[C@@H](O)[C@H](CO)O2)c(=O)[nH]c1=O` showed a Z-AUC of 0.771. In the case of `CS(=O)(=O)c1ccc(C2=C(c3ccccc3)C(=O)OC2)cc1`, the Z-AUC is reported as 0.0438. For `Cc1ccccc1C(C(=O)NC1CCCCC1)N(C(=O)CNc1ccc(C#N)cc1)c1cccc(F)c1` (stereo not given), the Z-AUC was 0.0144. In the case of `CCCCC(F)(F)[C@@]1(O)CC[C@H]2[C@H](CC(=O)[C@@H]2CCCCCCC(=O)O)O1`, the Z-AUC is reported as 0.738. `CC[C@H](C=C[C@@H](C)[C@H]1CC[C@H]2[C@@H]3CC=C4C[C@@H](O)CC[C@]4(C)[C@@H]3CC[C@]12C)C(C)C` showed a Z-AUC of 1.84. In the case of `Cc1cc2c(cc1C1(c3ccc(C(=O)O)cn3)CC1)C(C)(C)CCC2(C)C`, the Z-AUC is reported as 0.601. For `CCOC(=O)[C@@H](N)CCC(=O)N[C@@H](CSCc1ccccc1)C(=O)N[C@@H](C(=O)OCC)c1ccccc1`, the Z-AUC was 1.07. For `Cc1ccc(C(=O)N(CCCN)[C@@H](c2oc3cc(Cl)ccc3c(=O)c2Cc2ccccc2)C(C)C)cc1`, the Z-AUC was -2.5. Compound `CN1CCN2c3ncccc3Cc3ccccc3C2C1` (stereo not given) has a Z-AUC of 0.472. With `NS(=O)(=O)c1cc(Cl)c(Cl)c(S(N)(=O)=O)c1` the Z-AUC was 0.359. In the case of `CCN(CCO)CCCOc1ccc2c(Nc3cc(CC(=O)Nc4cccc(F)c4)[nH]n3)ncnc2c1`, the Z-AUC is reported as -1.66. Compound `CN(C)CCN(C)C(=O)c1ccc(NC(=O)Nc2ccc(-c3nc(N4CCOCC4)c4ccn(CC(F)(F)F)c4n3)cc2)cc1` has a Z-AUC of -1.82. Compound `CC(C)C[C@@H](N)[C@H](O)C(=O)N[C@H](C(=O)N[C@H](C(=O)N[C@@H](CC(=O)O)C(=O)O)C(C)C)C(C)C` has a Z-AUC of -0.277. In the case of `CCC[C@H](N[C@@H](C)C(=O)N1[C@@H]2CCCC[C@H]2C[C@H]1C(=O)O)C(=O)OCC`, the Z-AUC is reported as -0.177. For `O=C(O)C1=CC(O)C(O)[C@H](O)C1` (stereo not given in full), the Z-AUC was 1.23. `N#CC(c1ccc(Cl)cc1)c1c(Cl)cc(-n2ncc(=O)[nH]c2=O)cc1Cl` (stereo not given) gave a Z-AUC of -1.22. Compound `COc1ccc(-c2nc3ccc(C4=NNC(=O)CC4C)cc3[nH]2)cc1` (stereo not given) has a Z-AUC of 0.0118. Work on `COc1cccc(OC)c1-c1cc(C(=O)NC2(C(=O)O)C3CC4CC(C3)CC2C4)nn1-c1ccnc2cc(Cl)ccc12` (stereo not given) yielded a Z-AUC of 1.12. With `CCC(=O)N1CCN(c2ccc(-n3c(=O)ccc4cnc5ccc(-c6cnc7ccccc7c6)cc5c43)cc2C(F)(F)F)CC1` the Z-AUC was -1.97. Compound `CCCCC[C@H](O)C=C[C@H]1[C@H](O)CC(=O)[C@H]1CC=CCCCC(=O)O` has a Z-AUC of 0.73. Work on `C[C@H](c1ccc(F)cc1CCCC(=O)O)N(c1cc(F)ccc1F)S(=O)(=O)c1ccc(Cl)cc1` yielded a Z-AUC of -0.797. Work on `COc1ccnc(CS(=O)c2nc3ccc(OC(F)F)cc3[nH]2)c1OC` (stereo not given) yielded a Z-AUC of 1.19. In the case of `CC1(C)CC(=O)c2c(C(F)(F)F)nn(-c3ccc(C(N)=O)c(NC4CCC(O)CC4)c3)c2C1` (stereo not given), the Z-AUC is reported as -1.31. For `COc1ccc(-c2ccc3ncc4c(c3c2)n(-c2ccc(N3CCNCC3)c(C(F)(F)F)c2)c(=O)n4C)cn1`, the Z-AUC was -2.26. With `N#Cc1c(N(CC(=O)O)CC(=O)O)sc(C(=O)O)c1CC(=O)O` the Z-AUC was 0.481. With `C=C1c2cccc(O)c2C(O)=C2C(=O)[C@@]3(O)C(O)=C(C(N)=O)C(=O)[C@@H](N(C)C)[C@@H]3[C@@H](O)[C@H]12` the Z-AUC was -0.502.
